Assay [1] has as its target Androgen receptor (Homo sapiens) (UniProt P10275). Kind of assay: ATG_AR_TRANS: Attagene TRANS-FACTORIAL HepG2 Assay for human Androgen Receptor (AR) (AID 2282973). The note with it: HepG2 Attagene TRANS-FACTORIAL AR reporter transcription. Summed up:
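Transfected HepG2, 24 h treatment, chimeric NR-Gal4 driving GAL4-UAS reporters. mRNA induction by RT-PCR/capillary electrophoresis fluorescence; DMSO as negative control and baseline.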

For assay [2], the target named is human AMP-activated Protein Kinase, alpha 1 (AMPKa1), PRKAA1 (gene 5562) (UniProt Q13131). Kind of assay: NVS_ENZ_hAMPKa1: NovaScreen (NVS) Enzymatic Assay for human AMP-activated Protein Kinase, alpha 1 (AMPKa1) (AID 2283130). Summed up: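 Recombinant human AMPKα1 activity was measured cell-free by fluorescent substrate conversion with electrophoretic mobility-shift separation, 1 h after dosing. Duplicate single-point screening was at 25 uM; actives (≥30% inhibition) were retested in concentration-response up to 50 uM.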

The target of assay [3] is human Fibroblast Growth Factor Receptor 1 (FGFR1), FGFR1 (gene 2260) (UniProt P11362). Kind of assay: NVS_ENZ_hFGFR1: NovaScreen (NVS) Enzymatic Assay for human Fibroblast Growth Factor Receptor 1 (FGFR1) (AID 2283159).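 For AC50: hits lower the signal so potencies describe inhibitors of the kinase.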 The method in brief: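 Cell-free recombinant kinase with fluorescent substrate, product separated by electrophoretic mobility shift; read 1 hour after dosing, loss of signal relative to DMSO. Initial screen in duplicate at 25 uM, actives followed in concentration series.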
Sequence of human Fibroblast Growth Factor Receptor 1 (FGFR1), FGFR1 (gene 2260) (P11362 whole entry, looked up): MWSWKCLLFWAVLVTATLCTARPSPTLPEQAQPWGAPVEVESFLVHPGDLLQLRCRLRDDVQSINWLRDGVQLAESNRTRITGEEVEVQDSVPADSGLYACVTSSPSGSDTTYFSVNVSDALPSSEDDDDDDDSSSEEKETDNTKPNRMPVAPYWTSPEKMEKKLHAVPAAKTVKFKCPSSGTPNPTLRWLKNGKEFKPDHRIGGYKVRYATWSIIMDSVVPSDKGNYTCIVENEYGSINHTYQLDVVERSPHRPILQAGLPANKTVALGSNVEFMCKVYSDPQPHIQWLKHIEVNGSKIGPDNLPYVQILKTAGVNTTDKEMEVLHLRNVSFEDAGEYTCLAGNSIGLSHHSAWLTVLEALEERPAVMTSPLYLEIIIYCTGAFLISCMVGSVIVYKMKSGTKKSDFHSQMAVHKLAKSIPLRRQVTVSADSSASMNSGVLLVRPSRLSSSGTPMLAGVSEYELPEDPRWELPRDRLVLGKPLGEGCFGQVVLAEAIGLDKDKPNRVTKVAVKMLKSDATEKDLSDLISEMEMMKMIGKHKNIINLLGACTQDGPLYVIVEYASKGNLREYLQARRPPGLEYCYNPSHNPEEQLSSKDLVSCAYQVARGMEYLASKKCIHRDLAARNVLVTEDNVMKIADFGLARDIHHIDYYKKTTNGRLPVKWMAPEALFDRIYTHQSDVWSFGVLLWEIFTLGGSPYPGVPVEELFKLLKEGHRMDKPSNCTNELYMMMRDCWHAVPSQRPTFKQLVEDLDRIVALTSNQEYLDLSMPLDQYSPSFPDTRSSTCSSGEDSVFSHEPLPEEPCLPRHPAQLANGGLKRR

Assay [4] deals with human Tyrosine Protein Kinase Receptor Tie-2 (Tie2), TEK (gene 7010) (UniProt Q02763). Kind of assay: NVS_ENZ_hTie2: NovaScreen (NVS) Enzymatic Assay for human Tyrosine Protein Kinase Receptor Tie-2 (Tie2) (AID 2283225). The method in brief:
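Recombinant human Tie2 kinase activity was read cell-free by fluorescence with electrophoretic mobility shift, 1 hour after dosing. The screen used 25 uM in duplicate, then concentration-response up to 50 uM. Signal loss was scored against DMSO.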

In assay [5] the target is Bile acid receptor (Homo sapiens) (UniProt Q96RI1). In words: NVS_NR_hFXR_Agonist: NovaScreen (NVS) Nuclear Receptor Binding Assay for human Farnesoid X Receptor Agonism (FXR) (AID 2283347). The method in brief:
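Cell-free TR-FRET binding assay with extracted human FXR protein, agonist format, read 1 h after dosing. Primary screen at 25 uM single concentration in duplicate, actives retested in concentration series; gain of signal versus DMSO.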

The target in assay [6] is human CYP4F12, CYP4F12 (gene 66002) (UniProt Q9HCS2). In words: NVS_ADME_hCYP4F12: NovaScreen (NVS) CYP450-related Enzyme Activity (ADME) Assay for human CYP4F12 (AID 2283111). Summed up:
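Cell-free fluorescence assay of recombinant human CYP4F12 activity on a specific substrate, read 0.5 h after dosing. Primary screen in duplicate at 10 uM, then concentration series for actives; loss of signal fitted against acetonitrile negative control.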

Assay [7] concerns the target rat Oxytocin Receptor (OXT), Oxtr (gene 25342) (UniProt P70536). Kind of assay: NVS_GPCR_rOXT: NovaScreen (NVS) G Protein-Coupled Receptor Assay for rat Oxytocin Receptor (OXT) (AID 2283330). The method in brief:
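Radioligand displacement on rat uterine membranes, 1 h incubation, filter-based scintillation counting. Chemicals were screened in duplicate at 25 uM, and those passing threshold were retested in concentration-response up to 50 uM. Loss of binding was fitted versus DMSO.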

Assay [8] has as its target human Acetylcholinesterase (AChE), ACHE (gene 43) (UniProt P22303). Kind of assay: NVS_ENZ_hAChE: NovaScreen (NVS) Enzymatic Assay for human Acetylcholinesterase (AChE) (AID 2283129). The method in brief:
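Cell-free colorimetric enzyme-activity assay; compounds read 0.33 hour after dosing, loss of signal vs DMSO baseline. Primary screen in duplicate at 25 uM single concentration, with active compounds retested in concentration series.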

In assay [9] the test system is rat Monoamine Oxidase, MAO-A, Central (MAOAC), gene 29253. Kind of assay: NVS_ENZ_rMAOAC: NovaScreen (NVS) Enzymatic Assay for rat Monoamine Oxidase, MAO-A, Central (MAOAC) (AID 2283243).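 Note: potency refers to inhibition seen as signal drop below DMSO baseline.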 Summed up:
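Steps: rat brain protein extract dosed with test chemical (25 uM, duplicate, primary); incubated 1.5 h; radiolabelled product separated from substrate and counted. Signal loss versus DMSO scored as inhibition.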

The target in assay [10] is rat CYP1A2, Cyp1a2 (gene 24297) (UniProt P04799). In words: NVS_ADME_rCYP1A2: NovaScreen (NVS) CYP450-related Enzyme Activity (ADME) Assay for rat CYP1A2 (AID 2283115). Summed up: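 Cell-free recombinant rat enzyme with fluorogenic substrate, read by fluorescence intensity 1 hour after dosing. Loss of signal versus acetonitrile negative control; primary screen at 10 uM in duplicate, actives followed in concentration series.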

In assay [11] the target is human Protein Tyrosine Phosphatase Receptor Type C (PTPRC), PTPRC (gene 5788) (UniProt P08575). Kind of assay: NVS_ENZ_hPTPRC: NovaScreen (NVS) Enzymatic Assay for human Protein Tyrosine Phosphatase Receptor Type C (PTPRC) (AID 2283212). Summed up:
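Yeast-extracted human PTPRC used in a cell-free colorimetric enzyme activity read-out, 1 h after dosing. Primary screen in duplicate at 25 uM; actives rerun in concentration-response up to 50 uM, DMSO as baseline.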

The target of assay [12] is human Aurora Kinase A - serine/threonine-protein Kinase 6 (AurA), AURKA (gene 6790) (UniProt O14965). In words: NVS_ENZ_hAurA: NovaScreen (NVS) Enzymatic Assay for human Aurora Kinase A - serine/threonine-protein Kinase 6 (AurA) (AID 2283142). Summed up: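 Cell-free enzymatic assay with human Aurora A, 1 hour after dosing. Fluorescent substrate turnover detected after electrophoretic mobility shift separation of substrate and product. Screened at 25 uM, actives retested in concentration-response up to 50 uM.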

The target in assay [13] is human Epidermal Growth Factor Receptor (EGFR), EGFR (gene 1956) (UniProt P00533). Kind of assay: NVS_ENZ_hEGFR: NovaScreen (NVS) Enzymatic Assay for human Epidermal Growth Factor Receptor (EGFR) (AID 2283151). The method in brief: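 Cell-free kinase assay, fluorescence plus electrophoretic mobility shift separating substrate and product, read 1 hour after dosing; loss of signal vs DMSO. Duplicate screen at 25 uM, then concentration-response to 50 uM.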

For assay [14], the target named is human Phosphatase and Tensin Homolog (PTEN), PTEN (gene 5728) (UniProt P60484). In words: NVS_ENZ_hPTEN: NovaScreen (NVS) Enzymatic Assay for human Phosphatase and Tensin Homolog (PTEN) (AID 2283203). The method in brief:
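Cell-free recombinant human PTEN with fluorescent substrate; product separated by electrophoretic mobility shift and read by fluorescence 1 h after dosing. Primary screen in duplicate at 25 uM, actives followed in concentration series versus DMSO.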

Assay [15] has as its target human Protein Tyrosine Phosphatase Non-receptor Type 2 (PTPN2), PTPN2 (gene 5771) (UniProt P17706). In words: NVS_ENZ_hPTPN2: NovaScreen (NVS) Enzymatic Assay for human Protein Tyrosine Phosphatase Non-receptor Type 2 (PTPN2) (AID 2283207). Summed up: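 Cell-free recombinant enzyme with fluorescent substrate, product separated by electrophoretic mobility shift; read 1 h after dosing. Primary screen single concentration (25 uM) in duplicate; actives followed in concentration series; loss of signal versus DMSO.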

The target in assay [16] is human Raf-1 Proto-Oncogene, serine/threonine Kinase (RAF1), RAF1 (gene 5894) (UniProt P04049). In words: NVS_ENZ_hRAF1: NovaScreen (NVS) Enzymatic Assay for human Raf-1 Proto-Oncogene, serine/threonine Kinase (RAF1) (AID 2283216). The method in brief: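 Cell-free recombinant kinase with specific fluorescent substrate, product separated by electrophoretic mobility shift; read 1 h after dosing. Primary screen at 25 uM in duplicate; hits then run in concentration-response up to 50 uM, fitted as loss of signal versus DMSO.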

Molecules are shown by their SMILES. Results filed as inconclusive are left out. Activity calls are given as the source filed them. Rule for the calls: active = hit-call score of the fitted dose curve at least 0.9, where 1 is the maximum; inconclusive = response in the unintended direction; inactive = score below 0.9.

Sequence of human Tyrosine Protein Kinase Receptor Tie-2 (Tie2), TEK (gene 7010) (Q02763 whole entry, looked up): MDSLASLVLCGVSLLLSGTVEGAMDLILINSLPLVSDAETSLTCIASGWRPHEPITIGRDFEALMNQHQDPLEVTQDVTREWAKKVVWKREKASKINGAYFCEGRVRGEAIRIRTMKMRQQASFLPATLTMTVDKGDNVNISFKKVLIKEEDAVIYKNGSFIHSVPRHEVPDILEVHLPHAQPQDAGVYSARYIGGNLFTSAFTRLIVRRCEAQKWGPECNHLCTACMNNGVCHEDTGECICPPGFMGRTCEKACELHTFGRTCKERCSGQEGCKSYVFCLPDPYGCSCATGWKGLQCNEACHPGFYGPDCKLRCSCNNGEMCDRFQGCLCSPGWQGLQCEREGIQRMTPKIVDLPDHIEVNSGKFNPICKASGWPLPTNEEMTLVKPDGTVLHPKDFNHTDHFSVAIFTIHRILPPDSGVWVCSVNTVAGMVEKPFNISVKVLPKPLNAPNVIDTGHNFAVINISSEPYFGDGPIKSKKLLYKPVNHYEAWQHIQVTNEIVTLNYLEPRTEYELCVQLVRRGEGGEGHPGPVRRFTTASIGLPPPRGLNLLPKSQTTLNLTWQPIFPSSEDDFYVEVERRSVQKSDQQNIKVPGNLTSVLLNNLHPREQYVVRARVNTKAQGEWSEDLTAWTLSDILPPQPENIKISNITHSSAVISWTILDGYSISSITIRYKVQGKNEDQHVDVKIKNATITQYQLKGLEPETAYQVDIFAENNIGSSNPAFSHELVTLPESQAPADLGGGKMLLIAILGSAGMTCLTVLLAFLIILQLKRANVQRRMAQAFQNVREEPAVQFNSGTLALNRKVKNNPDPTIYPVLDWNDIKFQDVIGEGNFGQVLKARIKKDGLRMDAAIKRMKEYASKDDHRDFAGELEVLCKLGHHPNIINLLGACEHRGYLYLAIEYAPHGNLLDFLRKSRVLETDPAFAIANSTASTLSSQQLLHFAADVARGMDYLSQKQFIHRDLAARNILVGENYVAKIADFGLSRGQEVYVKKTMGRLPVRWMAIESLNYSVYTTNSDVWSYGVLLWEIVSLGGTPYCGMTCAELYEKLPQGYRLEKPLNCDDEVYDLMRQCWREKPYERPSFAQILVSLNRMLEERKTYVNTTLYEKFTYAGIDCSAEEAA
Sequence of Androgen receptor (Homo sapiens) (P10275 whole entry, looked up, the tested form may be a part): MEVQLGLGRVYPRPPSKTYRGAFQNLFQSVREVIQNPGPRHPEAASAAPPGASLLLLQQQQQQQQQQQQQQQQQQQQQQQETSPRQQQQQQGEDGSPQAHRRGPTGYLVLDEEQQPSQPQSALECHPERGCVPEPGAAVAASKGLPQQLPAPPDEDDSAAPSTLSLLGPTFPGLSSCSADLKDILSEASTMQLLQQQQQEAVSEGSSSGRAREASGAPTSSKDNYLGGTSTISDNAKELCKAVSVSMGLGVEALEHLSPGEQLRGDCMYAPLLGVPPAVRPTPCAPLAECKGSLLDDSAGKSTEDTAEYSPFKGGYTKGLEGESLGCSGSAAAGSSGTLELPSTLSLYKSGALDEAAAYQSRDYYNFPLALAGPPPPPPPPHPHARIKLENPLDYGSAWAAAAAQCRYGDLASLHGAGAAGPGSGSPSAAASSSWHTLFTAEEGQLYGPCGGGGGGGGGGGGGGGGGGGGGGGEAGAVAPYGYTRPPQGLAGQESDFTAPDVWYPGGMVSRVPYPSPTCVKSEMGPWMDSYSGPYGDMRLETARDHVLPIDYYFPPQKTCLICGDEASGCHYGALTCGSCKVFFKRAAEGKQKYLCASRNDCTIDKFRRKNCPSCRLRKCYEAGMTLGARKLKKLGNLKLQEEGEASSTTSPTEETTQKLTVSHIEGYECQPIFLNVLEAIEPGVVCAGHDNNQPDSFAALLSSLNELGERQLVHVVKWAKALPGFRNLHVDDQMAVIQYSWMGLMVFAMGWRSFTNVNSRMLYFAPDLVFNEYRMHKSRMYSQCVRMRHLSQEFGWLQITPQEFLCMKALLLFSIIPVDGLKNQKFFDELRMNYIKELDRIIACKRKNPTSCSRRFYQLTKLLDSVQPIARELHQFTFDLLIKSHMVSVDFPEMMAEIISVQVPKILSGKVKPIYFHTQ
Sequence of Bile acid receptor (Homo sapiens) (Q96RI1 whole entry, looked up): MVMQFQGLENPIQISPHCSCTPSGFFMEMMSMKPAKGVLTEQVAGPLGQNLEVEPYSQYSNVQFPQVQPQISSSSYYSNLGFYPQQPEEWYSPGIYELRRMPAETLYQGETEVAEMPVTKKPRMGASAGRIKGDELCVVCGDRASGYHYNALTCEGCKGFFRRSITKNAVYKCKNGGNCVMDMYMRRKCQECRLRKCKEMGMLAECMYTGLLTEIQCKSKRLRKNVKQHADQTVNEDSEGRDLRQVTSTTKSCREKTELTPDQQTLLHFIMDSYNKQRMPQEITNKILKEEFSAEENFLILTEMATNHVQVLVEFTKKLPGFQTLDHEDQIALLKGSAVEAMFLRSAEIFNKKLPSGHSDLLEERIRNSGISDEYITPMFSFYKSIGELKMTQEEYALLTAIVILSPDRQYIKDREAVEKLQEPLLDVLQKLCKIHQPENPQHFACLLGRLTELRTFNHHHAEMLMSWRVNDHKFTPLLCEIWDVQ
Sequence of rat Oxytocin Receptor (OXT), Oxtr (gene 25342) (P70536 whole entry, looked up): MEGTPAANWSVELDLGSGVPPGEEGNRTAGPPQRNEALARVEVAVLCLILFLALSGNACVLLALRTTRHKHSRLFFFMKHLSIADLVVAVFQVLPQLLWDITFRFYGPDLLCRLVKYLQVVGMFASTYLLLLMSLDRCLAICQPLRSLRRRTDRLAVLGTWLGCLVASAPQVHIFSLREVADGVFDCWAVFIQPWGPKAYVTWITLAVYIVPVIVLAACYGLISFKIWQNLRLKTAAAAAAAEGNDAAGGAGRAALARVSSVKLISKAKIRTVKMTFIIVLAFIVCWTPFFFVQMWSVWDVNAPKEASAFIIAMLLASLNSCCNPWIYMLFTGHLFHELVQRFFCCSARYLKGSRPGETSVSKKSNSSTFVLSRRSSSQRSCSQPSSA
Sequence of human Protein Tyrosine Phosphatase Receptor Type C (PTPRC), PTPRC (gene 5788) (P08575 whole entry, looked up): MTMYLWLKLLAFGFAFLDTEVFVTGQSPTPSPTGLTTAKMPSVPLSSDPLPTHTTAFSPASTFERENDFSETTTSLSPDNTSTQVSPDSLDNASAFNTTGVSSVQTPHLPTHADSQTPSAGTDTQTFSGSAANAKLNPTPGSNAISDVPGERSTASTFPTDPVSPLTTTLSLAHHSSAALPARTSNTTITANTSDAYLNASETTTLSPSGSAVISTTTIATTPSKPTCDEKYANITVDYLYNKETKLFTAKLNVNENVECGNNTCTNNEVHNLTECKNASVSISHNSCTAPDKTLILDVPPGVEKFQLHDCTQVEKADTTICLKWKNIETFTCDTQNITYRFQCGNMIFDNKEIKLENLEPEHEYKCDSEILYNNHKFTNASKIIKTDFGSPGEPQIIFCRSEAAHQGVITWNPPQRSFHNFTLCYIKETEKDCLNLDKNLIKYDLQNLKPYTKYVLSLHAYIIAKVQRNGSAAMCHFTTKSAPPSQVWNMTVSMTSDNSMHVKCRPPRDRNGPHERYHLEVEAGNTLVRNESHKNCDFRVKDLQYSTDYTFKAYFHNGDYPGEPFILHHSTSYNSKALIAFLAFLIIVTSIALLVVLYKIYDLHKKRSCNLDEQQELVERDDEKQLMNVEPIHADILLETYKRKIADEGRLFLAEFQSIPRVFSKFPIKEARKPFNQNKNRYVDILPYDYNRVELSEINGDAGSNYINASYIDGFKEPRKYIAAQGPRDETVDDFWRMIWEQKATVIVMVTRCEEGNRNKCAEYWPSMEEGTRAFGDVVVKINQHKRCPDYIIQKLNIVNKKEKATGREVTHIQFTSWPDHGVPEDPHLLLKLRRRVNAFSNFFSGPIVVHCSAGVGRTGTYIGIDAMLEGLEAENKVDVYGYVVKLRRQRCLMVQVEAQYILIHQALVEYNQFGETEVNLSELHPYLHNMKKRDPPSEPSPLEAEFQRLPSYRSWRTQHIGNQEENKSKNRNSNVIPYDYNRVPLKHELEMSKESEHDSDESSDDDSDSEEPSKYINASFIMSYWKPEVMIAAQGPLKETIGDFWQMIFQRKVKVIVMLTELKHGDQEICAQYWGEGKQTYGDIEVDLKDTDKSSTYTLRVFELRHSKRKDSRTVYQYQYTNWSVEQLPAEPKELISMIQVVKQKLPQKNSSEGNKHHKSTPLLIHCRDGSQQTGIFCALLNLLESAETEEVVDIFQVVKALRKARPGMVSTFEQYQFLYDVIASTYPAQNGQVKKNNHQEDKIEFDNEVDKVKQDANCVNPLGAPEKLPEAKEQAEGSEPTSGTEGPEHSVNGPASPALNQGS

`COCC(C)OCC(C)O` (stereo not given): the call in assay [1], in assay [2], in assay [3], in assay [4] and in assay [5] was inactive.
In the case of `Cc1nc(-c2ccc3c(c2)CCN(CCC2CCC(NC(=O)/C=C/c4ccc(F)cc4)CC2)CC3)no1` (stereo not given), the call in assay [1], in [6] and in assay [7] was inactive. Besides, the AC50 – broadly, the midpoint of the concentration-response curve, whichever way the signal moves – in assay [3] is 5.82 µM (active); in [4], 16.2 µM (active).
As to `CCN(Cc1cccnc1)C(=O)c1cccc(Cl)c1[C@]1(C)C(=O)N(Cc2ccc(OC)cc2OC)c2ccc(Cl)cc21`, the molecule was called inactive in assay [1] and in [8]. The AC50 is 2.51 µM (active) in assay [9], 0.0728 µM (active) in assay [7] and 15.1 µM (active) in assay [5].
On to `CC(=O)OC1CCCCC1`, for which the call in assay [1] was inactive.
Regarding `CN(C)C(=O)Nc1ccc(Cl)c(Cl)c1`, the call in [1] and in assay [10] was inactive. For the same molecule, the AC50 in assay [9] was 13.6 µM (active).
As for `O=C(c1ccccc1)C1CCCCC1`, the outcome in [1] and in assay [11] was inactive.
Take `CCCCCCCCCCCCc1ccccc1S(=O)(=O)O`: the outcome in assay [1] was inactive. The AC50 was 9.88 µM (active) in [12]; 12.6 µM (active) in assay [13]; 9.42 µM (active) in assay [3]; 13.5 µM (active) in [14]; 19.9 µM (active) in assay [15]; 5.18 µM (active) in [11]. For the same molecule, the half-maximal activity concentration (AC50) in assay [16] was 26 µM (active); in assay [4] it was 9.14 µM (active).
